The structures appear in SMILES notation. About 83,000 compounds went through this panel and 20% of them were active in at least one assay; those are over-represented in the sample as a whole.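 Interpretation: 100, growth as untreated; towards 0, rising growth inhibition; 0, no net growth; 0 to -100, cell death. Compounds scoring below 10 were considered active.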 Unmarked numbers belong to inactive results. Active and inactive are the calls of the source.

Results on seven compounds are retold here after PubChem BioAssay (NCI).

Assay in all cases: NCI-60 one-dose screen, 48 h (100 = growth as untreated, 0 = no growth, -100 = all killed)
For assay [1], the system named is HT29 colon. The note with it: 10 µM unless noted.
Assay [2] has as its system SNB-75 CNS. The note with it: 10 µM unless noted.
Assay [3] relates to SNB-19 CNS. The note with it: 10 µM unless noted.
In assay [4] the test system is U251 CNS. The conditions noted are these: 10 µM unless noted.
The test system of assay [5] is PC-3 prostate. The note with it: 10 µM unless noted.
Assay [6] relates to SK-MEL-5 melanoma. The conditions noted are these: 10 µM unless noted.
Assay [7] relates to UACC-62 melanoma. The note with it: 10 µM unless noted.
In assay [8] the test system is LOX IMVI melanoma. The conditions noted are these: 10 µM unless noted.
For assay [9], the system named is SK-MEL-28 melanoma. The note with it: 10 µM.
The subject of assay [10] is SK-MEL-2 melanoma. The note with it: 10 µM unless noted.
The subject of assay [11] is EKVX NSCLC. The note with it: 10 µM unless noted.
The subject of assay [12] is SN12C renal. The conditions noted are these: 10 µM unless noted.
The test system of assay [13] is UO-31 renal. The conditions noted are these: 10 µM unless noted.
Assay [14] deals with TK-10 renal. The conditions noted are these: 10 µM unless noted.
For assay [15], the system named is ACHN renal. The conditions noted are these: 10 µM unless noted.
Assay [16] has as its system CAKI-1 renal. The conditions noted are these: 10 µM unless noted.
In assay [17] the test system is A498 renal. The note with it: 10 µM unless noted.
The subject of assay [18] is CCRF-CEM leukemia. The conditions noted are these: 10 µM unless noted.
Assay [19] deals with MOLT-4 leukemia. The conditions noted are these: 10 µM unless noted.
The test system of assay [20] is SR leukemia. The conditions noted are these: 10 µM unless noted.

For the compound `O=C1Nc2ccccc2/C1=C/c1cccs1`, the growth in assay [1] is 110%; in assay [2] it was 103%; in [3], 83.2%; in assay [4] it was 83.2%; in assay [5], 92.3%; in assay [6] it was 85.9%. In addition, the growth was 85.9% in assay [7]; 93% in assay [8]; 102% in assay [9]; 110% in [10]; 73.2% in assay [11]; 89.9% in assay [12]. Besides, the growth in [13] was 62.2%; in assay [14] it was 134%; in assay [15], 86.7%; in assay [16], 90.4%; in assay [17], 106%; in assay [18], 97.2%. The growth in assay [19] is 102%; in [20], 121%.

For `COc1cc2nc(NC3CCC3)nc(NC3CCN(C(C)C)CC3)c2cc1OC`, the growth is 14.5% in [1]; 46.8% in assay [2]; 91% in assay [3]; 21.5% in [4]; 58.9% in assay [5]; 14.5% in assay [6]. The growth in assay [7] is 83.5%; in assay [8] it was 42.9%; in [9] it was 38.1%; in [10], 91.5%; in [11] it was 83.5%; in [12], 92.2%. Further, the growth in assay [13] is 80.6%; in [14] it was 46.8%; in assay [15] it was 57.2%; in assay [16], 92.2%; in assay [17], 75.9%; in assay [18], 46.5%. Moreover, the growth in assay [19] was 45.5%; in [20], 2.34% (active).

In the case of `Nc1nc(-c2ccccc2Br)nn1-c1nc2ccccc2s1`, the growth in [1] is 101%; in [2] it was 96.7%; in assay [3], 97.2%; in assay [4], 107%; in [5], 103%; in assay [6], 104%. For the same compound, the growth in assay [7] was 96.6%; in [8], 106%; in assay [9], 103%; in [10] it was 96.7%; in [11], 92.2%; in assay [12], 100%. The growth is 105% in assay [13]; 118% in [14]; 98.3% in assay [15]; 97.2% in assay [16]; 101% in assay [17]; 101% in [18]. Besides, the growth was 88.3% in [19] and 81.5% in assay [20].

`COc1cccc(C(=O)Cn2cc(/C=C(\C#N)S(=O)(=O)c3ccccc3)c3ccccc32)c1`: the growth in assay [1] was 111%; in assay [2] it was 92.6%; in assay [3] it was 95.4%; in assay [4], 103%; in assay [5], 109%; in assay [6], 92.4%. In addition, the growth is 87.5% in [7]; 94.8% in assay [8]; 112% in [9]; 85.9% in [10]; 114% in assay [11]; 83.7% in [12]. For the same compound, the growth was 70.4% in assay [13]; 106% in assay [14]; 111% in [15]; 118% in assay [16]; -75.9% (active) in [17]; 103% in assay [19]. Further, in assay [20], the growth was 99.4%.

Turning to `N#C/C(=C\c1c(-c2ccccc2)[nH]c2ccccc12)S(=O)(=O)c1ccccc1`, the growth is 18.3% in assay [1]; 12.4% in [2]; 40.3% in assay [3]; 33.4% in assay [4]; 5.37% (active) in assay [5]; 11.6% in assay [6]. For the same compound, the growth in [7] is 34.3%; in assay [8] it was 42.7%; in assay [9], 52.4%; in [10] it was 46.6%; in assay [11] it was 61.7%; in assay [12], 54%. The growth is 51.2% in assay [13]; 69.4% in assay [14]; 59.4% in assay [15]; 41.5% in [16]; 24.2% in assay [17]; 33.7% in assay [19].

Consider `O=c1oc2ccc(I)cc2c(=O)n1-c1ccc(Cl)cc1F`, for which the growth was 63.6% in assay [1]; -12.3% (active) in assay [2]; 20.8% in assay [3]; 0.686% (active) in [4]; -0.803% (active) in [5]; -87.2% (active) in assay [6]. The growth in assay [7] is -15.8% (active); in assay [8], 13%; in assay [9] it was 10.9%; in assay [10], -28.6% (active); in assay [11], 9.47% (active); in assay [12] it was 2.21% (active). Moreover, the growth in assay [13] is 2.47% (active); in assay [14], 10.5%; in [15], 3.57% (active); in assay [16] it was -16.9% (active); in assay [18] it was 7.77% (active); in [19], -11.1% (active).

For the compound `COC(=O)[C@H](NC(=O)C1(C)CCC[C@]2(C)[C@H]3C[C@H]4C(C(C)C)=C[C@]3(CC[C@@H]12)[C@@H]1C(=O)CCC(=O)[C@@H]14)C(C)C` (stereo not given in full), the growth in [1] is 109%; in assay [2] it was 83.7%; in assay [3], 92.9%; in assay [4] it was 99.1%; in [5], 90.8%; in assay [6] it was 101%. In addition, the growth in [7] was 84.4%; in assay [8], 90.5%; in [9] it was 99.7%; in [10], 116%; in [11] it was 94.9%; in assay [12], 99.8%. The growth in assay [13] is 90.7%; in assay [14] it was 127%; in assay [15], 100%; in assay [16], 88.4%; in [17] it was 110%; in assay [18], 104%. The values for the growth in assay [19] and in assay [20] were 102% and 89.7%, respectively.
